# Data reported in ChEMBL document CHEMBL3988442, “University of Dundee, Small-Polar-MMV Screening Library” (2021).
# Out of some 69,000 compounds screened, about 950 (1.4%) showed an effect of 50% or more. The list comes from a sample in which strong results are over-represented; it also holds similar structures and randomly drawn compounds.
# Test system: Mycobacterium tuberculosis
# Assay: Cornell M. t heat shock assay; also: in the data most compounds retested in dose-response had high values
# Format: functional, organism-based
# Parameters: dose or concentration left out as unconfirmed
row,Compound,Percent Effect [%]
1,COCCNC(=O)Cn1c(-c2cccc(Cl)c2)nc(C)c(CCO)c1=O,68.55
2,Cc1cnn(CC2CCCN2CC(=O)Nc2nncs2)c1 (configuration not stated),-6.011
3,Cc1nc(N2CCCC2)nc2c1CCN(Cc1ccco1)CC2.O=C(O)C(F)(F)F,66.31
4,O=C(N[C@H]1CCCC[C@@H]1O)c1ccc2nc(-c3ccccc3)[nH]c2c1,0.8647
5,Cc1ccc(CN2CC[C@H](c3nnc(COc4ccc(F)cc4)o3)C2)o1,102.2
6,Cc1nc2ccccc2nc1CN1CCCCC1Cn1cccn1 (configuration not stated),5.148
7,Cc1ccc(N2CCO[C@H]3CN(Cc4cnn(C)c4)C[C@H]32)nn1.O=C(O)C(F)(F)F.O=C(O)C(F)(F)F,3.052
8,Cc1ccc(N2CCO[C@H]3CN(CC4CC4)C[C@H]32)nn1.O=C(O)C(F)(F)F.O=C(O)C(F)(F)F,-7.487
9,CCN(Cc1nc(COC)no1)C(=O)CCn1c(C)cc2ccccc21,35.71
10,Cc1ccc(-c2cn[nH]c2C2CCCN(c3nccc(N)n3)C2)cc1 (configuration not stated),65.07
11,Cc1nc2ccccc2nc1CN1CCCCC1Cn1cncn1 (configuration not stated),12.5
12,COc1ccc2c(c1)CN(C)C(=O)CCN2CC(O)C(C)(C)C (configuration not stated),46.8
13,CCOCCCn1c(NC(=O)c2cnc(C)s2)nc2ccccc21,-7.023
14,NC[C@H]1CC[C@H](C(NC(=O)C2CC2)c2ccccn2)CC1 (some centres not stated),-11.64
15,C[C@@H]1CN(C2CCN(Cc3nn(C)c4cccc(Cl)c34)CC2)C[C@H](C)O1,-2.477
16,Cc1ccc(CN2CCC3(CC2)CN(c2ccccc2)C(=O)CO3)o1.O=C(O)C(F)(F)F,-15.41
17,O=C(N1CCCC1)N1CC[C@H]2[C@H]1CCN2c1ncccn1.O=C(O)C(F)(F)F,-10.67
18,Cc1ccc(C(=O)O)cc1-c1cccc(C(C)N(C)C)c1 (configuration not stated),-8.231
19,Fc1ccc2[nH]c(C3CCCN3CCCn3cccn3)nc2c1 (configuration not stated),-23.88
20,Cc1cccc(CNC(Cc2ccsc2)c2nccs2)n1 (configuration not stated),101.9
21,Cc1nc(C)n(CC2CCCN2Cc2nc3ccccc3nc2C)n1 (configuration not stated),-3.804
22,CC(c1cccc(F)c1)N1CCN(Cc2nccn2C)CC1 (configuration not stated),-12.42
23,O=C(O)CCC(=O)N1CCC(c2noc3cc(F)ccc23)CC1,69.92

row,Compound,Percent Effect [%]
1,Cn1cc(-c2nc(CNCCn3cccn3)cs2)cn1,-4.068
2,Cc1nnc2n1CCN(Cc1csc(-c3cnn(C)c3)n1)C2,-22
3,CCNC(=O)c1ccnc(N2CCCC(COc3ccccc3C)C2)c1 (configuration not stated),-1.28
4,Cn1cc(CN2C[C@H](Oc3ncccc3F)[C@H]3OCCC[C@H]32)cn1.O=C(O)C(F)(F)F.O=C(O)C(F)(F)F.O=C(O)C(F)(F)F,-12.51
5,O=C1N(Cc2ccccc2F)CCCC12CCN(C1CCSCC1)C2 (configuration not stated),35.05
6,c1cnc(-c2nc(CN3CCn4c(nnc4C4CC4)C3)cs2)nc1,18.84
7,CN(Cc1cccc(C(=O)Nc2ccnn2C)c1)CC1(C)COC1,-8.064
8,Cn1ccnc1-c1ccc(NC[C@H]2CCc3ccccc3O2)nn1,50.1
9,Cc1nc(NCc2noc(C3CCCO3)n2)c2sccc2n1 (configuration not stated),-5.869
10,COCCN1CCC2(CC1)CN(C(=O)c1ccccc1)CCO2.O=C(O)C(F)(F)F,-8.433
11,CC(C(=O)NN1CCOCC1)n1nc(C(F)(F)F)c(Cl)c1C1CC1 (configuration not stated),-25.21
12,Cc1c(C2CCCN(C(=O)c3ccncc3)C2)n2c(nc1=O)CCC2.Cl (configuration not stated),-13.79
13,Cc1noc(NC(=O)c2ccc(C#N)cc2)n1,69.42
14,CC(=O)N1C[C@@H]2CN(Cc3cccnc3)CCO[C@@H]2C1.O=C(O)C(F)(F)F.O=C(O)C(F)(F)F,-47.04
15,CNS(=O)(=O)CC(=O)N1CC2(CCCC2)c2c(F)cccc21,13.66
16,CCc1cn[nH]c1C1CCN(c2cc(C)c3cccc(OC)c3n2)CC1,85.21
17,CS(=O)(=O)c1ccc(C(=O)N2CCCC(n3ccnc3)C2)cc1 (configuration not stated),8.305
18,O=C(O)C(F)(F)F.O=C(O)C(F)(F)F.O=C1CO[C@@H]2CN(Cc3nccs3)C[C@H]2N1Cc1ccncc1,-20.96
19,Cc1cc(C2CCCN2Cc2cccc(C(=O)Nc3nccs3)c2)no1 (configuration not stated),-4.082
20,O=C(O)C(F)(F)F.O=C(O)C(F)(F)F.c1cc(CO[C@@H]2CC[C@H]3[C@H]2OCCN3Cc2ccoc2)ccn1,-10.25
21,CC(O)CN1CC(C)(C)CN(C(=O)CCc2ccccc2)CC1=O (configuration not stated),50.7
22,COc1cccc(CN2CCC3(CCN(C(=O)[C@H]4CCCO4)CC3)C2)c1.O=C(O)C(F)(F)F,-2.359
23,O=C(NCc1csc(Br)c1)c1ccncc1,14.96

row,Compound,Percent Effect [%]
1,CCc1nc(CNC(C)Cn2cccn2)cs1 (configuration not stated),11.1
2,CCOC(=O)CSc1nnc([C@@H](N)CC(C)C)o1.Cl,-13.08
3,Cc1cc(N(C)CCN(C)C)n2nc(C)cc2n1,-8.3
4,Cc1nn(CC(=O)Nc2cccc(F)c2)c(N)c1C#N,4.908
5,Cn1cc(N2CC3(CCN(Cc4ccsc4)CC3)OCC2=O)cn1.O=C(O)C(F)(F)F,-18.04
6,CC(NCCCN1CCCC1=O)c1cc(Br)ccc1F (configuration not stated),13.95
7,Cn1cc(CN2CCC[C@]3(C[C@H](Oc4ncccc4F)CO3)C2)cn1.O=C(O)C(F)(F)F.O=C(O)C(F)(F)F,15.03
8,COc1ccccc1CC(=O)N1CCCC(n2nc(C)nc2C)C1 (configuration not stated),-10.87
9,COc1ccc(CN(Cc2cncn2C)CC2CCCO2)cc1OC.O=C(O)CC(O)(CC(=O)O)C(=O)O (configuration not stated),-6.379
10,Cc1nn(C)c(C)c1S(=O)(=O)N1CC[C@H]2O[C@@H](C)C[C@H]2C1.O=C(O)C(F)(F)F,4.759
11,O=C(N[C@@H]1CN(Cc2c[nH]nc2-c2ccccc2)C[C@H]1O)c1cc[nH]n1,1.707
12,COc1ccc(CN2CCN(c3ncc(Cl)cn3)CC2)cc1,-15.93
13,CS(=O)(=O)N[C@H]1CN(C(=O)c2cscn2)[C@@H]2CCCO[C@H]12,-7.446
14,Cc1nc(CO[C@@H]2CN(Cc3ccccn3)[C@@H]3COC[C@@H]32)cs1,-33.39
15,Cc1ccc(CN(C(=O)NCCNC(=O)c2cccnc2)C(C)C)o1,-12.97
16,COc1ccc2[nH]c(CNc3cc(C4CCNCC4)nc(C)n3)cc2c1,101.5
17,Cc1cccnc1CN(C)C(C(=O)O)c1ccc(-n2cccn2)cc1 (configuration not stated),85.61
18,O=C(N[C@H]1COC[C@@H]1N1CCCC1)c1c[nH]nc1C1CCCCC1,69.58
19,Cc1cnc(CNc2c(F)cccc2-n2cccn2)o1,105
20,Cc1cnn(CCNCc2csc(-c3cccs3)n2)c1,25.75
21,O=C(Nc1cccc(N2CCCC2)c1)C1CCCN1c1nccs1 (configuration not stated),5.051
22,Cc1ccc(CNC2CCc3[nH]c(=O)ccc3C2)cc1C.O=C(O)C(F)(F)F (configuration not stated),-33.52
23,COCCn1cncc1CN1CCC(C(C)=O)(c2ccccc2)CC1,-3.844

row,Compound,Percent Effect [%]
1,O=C(O)C(F)(F)F.O=C(O)C(F)(F)F.c1cnn(CCCO[C@@H]2CC[C@H]3[C@H]2OCCN3CC2CC2)c1,-27.44
2,Fc1cnc(N2CCO[C@H]3[C@H](OCCN4CCCC4)CC[C@@H]32)nc1.O=C(O)C(F)(F)F,-1.217
3,COc1ccc(CNC(Cn2cncn2)c2ccccc2)cc1C (configuration not stated),7.595
4,Cn1cc(CNC2CCc3c(ccc(=O)n3Cc3cccnc3)C2)cn1.O=C(O)C(F)(F)F.O=C(O)C(F)(F)F (configuration not stated),12.8
5,Cc1ccc(CN2CCC[C@]3(C(=O)O)CN(C)C[C@@H]3C2)s1.O=C(O)C(F)(F)F.O=C(O)C(F)(F)F,10.8
6,CC(=O)c1c(C)nn(CC(=O)Nc2ccc(Br)cc2)c1C,105.9
7,CC(C)c1nn(C)c(N(C)C)c1CNCc1ccccc1CO.Cl,37.79
8,CC(C)C(NC(=O)Nc1ccc(F)cc1)C(=O)N(C)C (configuration not stated),54.32
9,COc1ccc(OC)c([C@@H]2N[C@H](c3nccs3)Cc3ccsc32)c1,6.308
10,CS(=O)(=O)N1CCC2(CC1)CC(NCC1CC1)c1ccccc12.O=C(O)C(F)(F)F (configuration not stated),1.272
11,CCc1cnc(N)nc1NC(C)c1ccc(C)c(C)c1 (configuration not stated),51.29
12,COCCC(=O)N1CCC(c2cc(O)n(C)n2)C1 (configuration not stated),9.695
13,Cc1cnn(CC2CCCCN2Cc2cnc(C)s2)c1 (configuration not stated),18.92
14,NC1(c2nc(-c3cccs3)cc(=O)[nH]2)CCCC1,-25.86
15,CC(C)C(=O)Nc1cc(C(C)(C)C)nn1-c1ccccn1,4.241
16,CC[C@@H]1N(Cc2cccnc2)CCC[C@]12CCC(=O)N2C.O=C(O)C(F)(F)F.O=C(O)C(F)(F)F,-6.56
17,CC(NC(=O)OC(C)(C)C)c1nnc(S(=O)(=O)Cc2ccc(Cl)cc2)o1 (configuration not stated),103.1
18,CN(C)C(=O)CN1CCC2(CCCN(Cc3cccn3C)C2)C1=O.O=C(O)C(F)(F)F (configuration not stated),8.62
19,CSCCC(O)C(=O)N1CCN(Cc2cccc(Cl)c2)CC1 (configuration not stated),31.13
20,CCN1CCN(C)C(=O)C12CCN(Cc1csc(C)n1)CC2.O=C(O)C(F)(F)F,25.71
21,Cc1noc(-c2ccc(N3CCN(Cc4ncccc4C)CC3)nc2)n1,-11.68
22,CCn1ncc2c1C(COCC1CC1)CN(c1ccc(C)nn1)C2.O=C(O)C(F)(F)F.O=C(O)C(F)(F)F (configuration not stated),28.05
23,Cc1nc(CN2CCO[C@@H]3CN(Cc4ccccn4)CC[C@@H]3C2)cs1.O=C(O)C(F)(F)F.O=C(O)C(F)(F)F,-0.9653
